# Test results taken from ChEMBL document CHEMBL3988442, “University of Dundee, Small-Polar-MMV Screening Library” (2021).
# Values joined by “and” are separate entries in the source; they are usually repeats but may differ in a detail not shown here. Equal values may be shown once. For some assays here: Potency and affinity values are given separately.
# What was measured:
# Design in all cases: scale not given: direction of the effect not stated beside the values
# [1] = biological target: Protein translocase subunit SecA (Escherichia coli (strain K12)) (UniProt P10408); assay: Assay to Identify E. coli SecA ATPase Inhibitors; type: functional; settings: 30 µM
# [2] = biological target: T1, Ubiquitin-activating enzyme e1, putative (Leishmania donovani (strain BPK282A1)) (UniProt E9BSI1); assay: Leishmania donovani Ubiquitin Activating Enzyme (LdE1); type: functional; settings: 30 µM
# T1 sequence (whole entry): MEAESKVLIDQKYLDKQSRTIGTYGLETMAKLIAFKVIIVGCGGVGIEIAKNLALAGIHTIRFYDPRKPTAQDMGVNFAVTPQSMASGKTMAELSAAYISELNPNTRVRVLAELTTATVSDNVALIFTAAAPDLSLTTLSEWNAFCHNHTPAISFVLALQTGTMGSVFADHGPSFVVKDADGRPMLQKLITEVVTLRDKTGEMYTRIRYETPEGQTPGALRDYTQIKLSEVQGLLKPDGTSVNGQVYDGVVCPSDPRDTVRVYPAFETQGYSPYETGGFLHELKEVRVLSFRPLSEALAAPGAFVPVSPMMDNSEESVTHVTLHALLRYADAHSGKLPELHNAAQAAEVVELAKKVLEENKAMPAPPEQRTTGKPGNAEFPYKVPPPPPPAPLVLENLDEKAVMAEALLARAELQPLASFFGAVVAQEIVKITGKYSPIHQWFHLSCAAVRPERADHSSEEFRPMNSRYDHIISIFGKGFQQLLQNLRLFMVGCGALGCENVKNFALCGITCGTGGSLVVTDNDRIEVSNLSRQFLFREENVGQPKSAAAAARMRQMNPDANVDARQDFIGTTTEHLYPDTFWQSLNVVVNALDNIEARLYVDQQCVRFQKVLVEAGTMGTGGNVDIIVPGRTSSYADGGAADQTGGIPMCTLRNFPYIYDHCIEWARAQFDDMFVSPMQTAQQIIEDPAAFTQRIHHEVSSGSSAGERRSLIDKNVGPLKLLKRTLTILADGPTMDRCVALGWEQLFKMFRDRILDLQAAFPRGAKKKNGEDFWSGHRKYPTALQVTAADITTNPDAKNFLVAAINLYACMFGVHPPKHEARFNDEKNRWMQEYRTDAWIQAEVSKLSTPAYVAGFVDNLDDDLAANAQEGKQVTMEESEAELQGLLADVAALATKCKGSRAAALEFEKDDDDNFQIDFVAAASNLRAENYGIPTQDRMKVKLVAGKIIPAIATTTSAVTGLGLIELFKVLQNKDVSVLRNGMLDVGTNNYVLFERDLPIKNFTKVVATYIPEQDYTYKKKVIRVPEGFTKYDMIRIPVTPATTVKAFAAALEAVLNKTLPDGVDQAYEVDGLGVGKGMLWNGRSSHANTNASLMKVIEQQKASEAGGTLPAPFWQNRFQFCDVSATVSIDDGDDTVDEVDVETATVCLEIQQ
# [3] = biological target: Sialic acid-binding Ig-like lectin 9 (Homo sapiens) (UniProt Q9Y336); assay: Hs-Siglec9 ALPHAscreen SOP 20170721; settings: 10 µM
# Trypanosoma cruzi = assay: Trypanosoma cruzi phosphomannomutase and mannose-1-phosphate guanylyltransferase assay; type: functional; settings: 10 µM
# [4] = biological target: T2, Arginase-2, mitochondrial (Homo sapiens) (UniProt P78540); assay: in vitro enzyme assay to detect the production of urea directly proportional to the activity of Arginase II; type: functional; settings: 33.3 µM; also: in the data most compounds retested in dose-response had high values
# T2 sequence (whole entry): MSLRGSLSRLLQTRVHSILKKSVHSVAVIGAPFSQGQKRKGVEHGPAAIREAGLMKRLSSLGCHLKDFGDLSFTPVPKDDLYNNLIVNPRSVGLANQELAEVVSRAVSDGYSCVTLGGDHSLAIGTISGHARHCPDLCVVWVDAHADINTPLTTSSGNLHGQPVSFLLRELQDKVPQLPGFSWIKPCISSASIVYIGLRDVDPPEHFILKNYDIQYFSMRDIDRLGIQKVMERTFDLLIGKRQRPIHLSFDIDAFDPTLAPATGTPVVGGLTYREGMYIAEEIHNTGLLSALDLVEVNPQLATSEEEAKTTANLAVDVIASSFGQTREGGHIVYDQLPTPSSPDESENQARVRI
# [5] = biological target: T3, Proteasome subunit beta (Trypanosoma cruzi) (UniProt O96673); assay: Trypanosoma cruzi proteasome chymotrypsin-like activity (TcProtChymo) assay.; also: in the data most compounds retested in dose-response had high values; type: functional; settings: 9.37 µM
# T3 sequence (whole entry): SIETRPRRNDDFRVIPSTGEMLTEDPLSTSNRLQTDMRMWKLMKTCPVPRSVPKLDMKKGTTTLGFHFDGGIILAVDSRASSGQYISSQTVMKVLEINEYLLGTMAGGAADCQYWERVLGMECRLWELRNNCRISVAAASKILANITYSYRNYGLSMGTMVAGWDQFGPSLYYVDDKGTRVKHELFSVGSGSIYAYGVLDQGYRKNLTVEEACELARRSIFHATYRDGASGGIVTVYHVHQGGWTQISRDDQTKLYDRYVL
# Homo sapiens = species: Homo sapiens; assay: To identify inhibition of the IFN signalling (Jak-Stat) pathway via expression of an eGFP reporter gene under the control of an IFN-stimulated response element (ISRE) containing MxA promoter.; type: functional; settings: 30 µM
# [6] = biological target: T4, Tyrosyl-tRNA synthetase, putative (Trypanosoma cruzi (strain CL Brener)) (UniProt Q4DSP6); assay: Trypanosoma cruzi tyrosyl tRNA synthetase (TcYRS) _High Tyrosine SOP; type: functional; settings: 30 µM; also: in the data most compounds retested in dose-response had high values
# T4 sequence (whole entry): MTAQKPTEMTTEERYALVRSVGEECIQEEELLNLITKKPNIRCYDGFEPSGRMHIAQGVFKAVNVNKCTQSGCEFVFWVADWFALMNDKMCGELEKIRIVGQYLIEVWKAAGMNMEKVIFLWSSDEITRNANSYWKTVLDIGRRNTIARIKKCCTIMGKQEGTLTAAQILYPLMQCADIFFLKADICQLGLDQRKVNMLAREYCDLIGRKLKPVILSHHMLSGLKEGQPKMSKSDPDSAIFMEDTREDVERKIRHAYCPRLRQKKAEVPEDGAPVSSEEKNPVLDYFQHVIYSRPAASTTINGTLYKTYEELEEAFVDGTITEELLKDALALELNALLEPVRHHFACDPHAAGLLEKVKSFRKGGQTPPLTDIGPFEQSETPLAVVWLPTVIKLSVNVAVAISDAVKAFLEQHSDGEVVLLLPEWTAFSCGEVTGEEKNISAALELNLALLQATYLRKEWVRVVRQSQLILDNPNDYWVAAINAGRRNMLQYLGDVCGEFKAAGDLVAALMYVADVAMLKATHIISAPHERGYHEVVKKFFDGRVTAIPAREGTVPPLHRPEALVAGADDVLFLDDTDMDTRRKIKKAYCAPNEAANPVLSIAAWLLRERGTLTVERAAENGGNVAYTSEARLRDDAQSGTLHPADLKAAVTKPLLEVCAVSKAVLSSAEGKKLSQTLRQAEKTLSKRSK
# [7] = biological target: T4, Tyrosyl-tRNA synthetase, putative (Trypanosoma cruzi (strain CL Brener)); assay: Trypanosoma cruzi tyrosyl tRNA synthetase (TcYRS) SOP; type: functional; settings: 30 µM
# [8] = biological target: Chromo domain-containing protein 1 (Saccharomyces cerevisiae (strain ATCC 204508 / S288c) (Baker's yeast)) (UniProt P32657); assay: ScCHD-1 Enzyme Inhibition Assay; type: functional; settings: 30 µM; also: in the data most compounds retested in dose-response had high values
# N/A = assay: Trypanosoma cruzi proteasome luciferase counter-screen; type: functional; settings: 9.37 µM
# Chain of Chromo domain-containing protein 1 (Saccharomyces cerevisiae (strain ATCC 204508 / S288c) (Baker's yeast)) (P32657 whole entry, the tested form may be a part): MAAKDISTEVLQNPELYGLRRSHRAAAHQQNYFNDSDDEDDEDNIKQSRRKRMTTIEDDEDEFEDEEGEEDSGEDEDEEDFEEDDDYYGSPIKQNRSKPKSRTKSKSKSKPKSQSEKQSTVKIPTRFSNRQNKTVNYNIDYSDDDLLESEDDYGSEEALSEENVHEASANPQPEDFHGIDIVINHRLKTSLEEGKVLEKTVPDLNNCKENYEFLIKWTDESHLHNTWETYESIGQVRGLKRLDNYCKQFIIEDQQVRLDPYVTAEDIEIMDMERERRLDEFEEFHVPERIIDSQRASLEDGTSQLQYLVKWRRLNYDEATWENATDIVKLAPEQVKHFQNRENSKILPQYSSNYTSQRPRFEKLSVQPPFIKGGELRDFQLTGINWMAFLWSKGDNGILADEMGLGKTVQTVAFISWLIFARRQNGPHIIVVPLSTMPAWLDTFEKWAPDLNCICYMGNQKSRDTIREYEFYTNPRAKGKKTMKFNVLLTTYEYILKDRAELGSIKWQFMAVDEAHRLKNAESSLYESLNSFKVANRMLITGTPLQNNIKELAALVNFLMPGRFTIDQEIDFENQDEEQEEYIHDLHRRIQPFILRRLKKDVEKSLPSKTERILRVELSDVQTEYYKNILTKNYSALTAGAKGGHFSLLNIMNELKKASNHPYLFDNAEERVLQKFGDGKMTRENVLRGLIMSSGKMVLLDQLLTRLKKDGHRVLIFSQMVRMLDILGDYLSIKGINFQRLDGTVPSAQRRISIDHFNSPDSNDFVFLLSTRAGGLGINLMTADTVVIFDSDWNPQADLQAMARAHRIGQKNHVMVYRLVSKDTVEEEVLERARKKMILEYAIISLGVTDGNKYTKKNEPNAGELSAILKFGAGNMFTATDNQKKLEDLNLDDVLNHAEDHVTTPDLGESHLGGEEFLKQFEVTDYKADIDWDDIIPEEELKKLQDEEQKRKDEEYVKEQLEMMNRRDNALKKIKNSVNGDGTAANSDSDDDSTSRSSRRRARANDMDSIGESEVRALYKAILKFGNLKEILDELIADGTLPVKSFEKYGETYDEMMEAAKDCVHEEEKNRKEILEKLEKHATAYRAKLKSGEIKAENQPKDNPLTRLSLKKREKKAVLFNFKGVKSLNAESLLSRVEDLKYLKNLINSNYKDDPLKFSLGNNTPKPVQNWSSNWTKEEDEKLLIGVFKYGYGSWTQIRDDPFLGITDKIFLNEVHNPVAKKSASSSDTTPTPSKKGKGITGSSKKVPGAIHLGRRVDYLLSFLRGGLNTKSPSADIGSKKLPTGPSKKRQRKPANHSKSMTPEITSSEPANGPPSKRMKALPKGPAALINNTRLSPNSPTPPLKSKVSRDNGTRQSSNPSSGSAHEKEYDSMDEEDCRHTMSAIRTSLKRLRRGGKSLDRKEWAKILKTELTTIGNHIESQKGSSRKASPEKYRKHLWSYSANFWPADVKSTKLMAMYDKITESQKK
# Chain of Sialic acid-binding Ig-like lectin 9 (Homo sapiens) (Q9Y336 whole entry): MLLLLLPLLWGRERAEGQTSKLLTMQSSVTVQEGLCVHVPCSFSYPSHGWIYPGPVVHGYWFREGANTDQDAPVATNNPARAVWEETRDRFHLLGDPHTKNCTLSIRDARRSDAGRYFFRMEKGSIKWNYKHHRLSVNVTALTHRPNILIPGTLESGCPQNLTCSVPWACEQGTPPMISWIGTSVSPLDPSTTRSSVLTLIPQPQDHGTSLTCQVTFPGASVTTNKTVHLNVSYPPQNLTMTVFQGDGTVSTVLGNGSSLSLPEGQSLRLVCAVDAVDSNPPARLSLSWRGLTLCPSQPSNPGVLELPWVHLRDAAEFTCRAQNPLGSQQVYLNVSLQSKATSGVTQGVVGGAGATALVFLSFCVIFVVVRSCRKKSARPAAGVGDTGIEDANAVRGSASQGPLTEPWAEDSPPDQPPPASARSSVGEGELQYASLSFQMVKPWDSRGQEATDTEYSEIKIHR
# Chain of Protein translocase subunit SecA (Escherichia coli (strain K12)) (P10408 whole entry): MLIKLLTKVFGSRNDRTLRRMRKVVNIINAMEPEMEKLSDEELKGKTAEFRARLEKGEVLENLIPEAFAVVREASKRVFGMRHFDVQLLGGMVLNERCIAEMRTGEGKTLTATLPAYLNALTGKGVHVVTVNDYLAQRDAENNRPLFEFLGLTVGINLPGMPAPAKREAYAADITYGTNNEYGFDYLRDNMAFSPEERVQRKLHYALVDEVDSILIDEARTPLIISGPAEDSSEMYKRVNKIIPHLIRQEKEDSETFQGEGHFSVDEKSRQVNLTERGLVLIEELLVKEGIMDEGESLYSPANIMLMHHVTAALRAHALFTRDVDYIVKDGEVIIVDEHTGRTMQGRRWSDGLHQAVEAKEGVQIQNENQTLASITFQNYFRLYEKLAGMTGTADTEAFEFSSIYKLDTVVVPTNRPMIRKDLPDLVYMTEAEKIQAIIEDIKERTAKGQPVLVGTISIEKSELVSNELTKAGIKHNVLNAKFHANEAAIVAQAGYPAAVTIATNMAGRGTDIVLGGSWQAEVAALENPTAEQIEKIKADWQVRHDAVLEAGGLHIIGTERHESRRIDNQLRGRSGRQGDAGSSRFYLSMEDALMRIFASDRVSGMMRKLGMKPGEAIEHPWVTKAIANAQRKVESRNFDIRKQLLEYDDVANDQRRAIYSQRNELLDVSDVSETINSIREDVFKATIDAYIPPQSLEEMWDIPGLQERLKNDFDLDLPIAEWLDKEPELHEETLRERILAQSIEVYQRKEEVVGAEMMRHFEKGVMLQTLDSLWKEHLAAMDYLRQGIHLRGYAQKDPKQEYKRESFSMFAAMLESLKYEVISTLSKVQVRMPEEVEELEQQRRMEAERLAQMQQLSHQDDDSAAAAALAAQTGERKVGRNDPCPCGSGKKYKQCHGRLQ
SMILES,Percent Effect [1] [%],Percent Effect [2] [%],Percent Effect [3] [%],Percent Effect (Trypanosoma cruzi) [%],Percent Effect [4] [%],Percent Effect [5] [%],Percent Effect (Homo sapiens) [%],Percent Effect [6] [%],Percent Effect [7] [%],Percent Effect [8] [%],Percent Effect (N/A)
CC(C)c1nnc2n1CCN(C(=O)c1ccnc(N(C)C)c1)C2,-5.81,10.7,7.33,0,-5.76,16.9,-3.26,3.68,10.3,-12.4,
Cn1cc(C(=O)N2CCCC(Cc3nccs3)C2)cn1 (stereo not given),-2.98,12,-0.254,-2.96,3.54,7.55,6.88,2.12,15,-16.3,
Cc1noc(C2CCN(C(=O)CCNc3ncccn3)CC2)n1,-0.897,12.8,-14,5.92,0,9.98,14.8,6.22,22.9,-4.88,
Cc1[nH]/c(=N\C(=O)c2csc(NCC(C)C)n2)sc1C,-5.08,5.41,2.69,-3.2,-2.45,,20.5,5.85,21.9,0.249,53.4% and 61%
CCC1c2ccsc2CCN1C(=O)NCc1ccccn1 (stereo not given),-3.49,20.5,-10.3,4.6,4.1,10.2,10.8,5.26,22.9,-7.76,
